PI5P4Ka inh: qHTS for Inhibitors of phosphatidylinositol 5-phosphate 4-kinase (PI5P4K). AID 652105, 2013. hit rate 1.2% among 330,000. PI5P4Kalpha enzyme, ADP-Glo luminescence, 60 min; hits give low values. Phosphatidylinositol 5-phosphate 4-kinase type-2 alpha (Homo sapiens), P48426. max response, %; active = max response of -50% or lower; inconclusive = between -30% and -50%; inactive = -30% or higher; also: value at the top dose of about 77 µM; % is scaled to controls: 0 for no effect and ±100 for the full control effect
Target sequence (P48426 whole entry, looked up): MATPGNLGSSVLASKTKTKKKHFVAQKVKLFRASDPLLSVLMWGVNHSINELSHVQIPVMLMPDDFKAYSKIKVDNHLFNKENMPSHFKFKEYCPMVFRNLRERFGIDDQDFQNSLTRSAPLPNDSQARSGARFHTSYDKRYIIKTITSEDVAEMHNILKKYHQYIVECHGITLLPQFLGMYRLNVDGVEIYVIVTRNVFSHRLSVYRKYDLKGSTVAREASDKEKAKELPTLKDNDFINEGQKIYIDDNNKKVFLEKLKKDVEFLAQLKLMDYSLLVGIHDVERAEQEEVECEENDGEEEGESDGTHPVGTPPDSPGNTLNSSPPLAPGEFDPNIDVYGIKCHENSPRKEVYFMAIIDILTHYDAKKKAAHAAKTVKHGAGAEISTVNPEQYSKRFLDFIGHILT
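qHTS, 1536-well: enzyme/substrate mix, compound by pin tool, 5 microM ATP final; RT 60 min; ADP-Glo reagents 1 (45 min) then 2 (30 min); luminescence.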
POLI inh: qHTS for Inhibitors of Polymerase Iota | DNA polymerase iota (Homo sapiens), Q9UNA4 | Pol iota fluorescent replication assay, 10 min | Potency, µM (doses to about 115 µM), inactives show top-dose activity, negative = inhibition, actives largely listed as inhibitors | hit rate 1% among 390,000; also: potency is read from the fitted curve at half-maximal effect
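Pol iota at 10 nM preincubated 15 min with compounds at room temperature; reaction started with fluorescent substrate, 50 nM final. Fluorescence read kinetically at 0 and 10 min; buffer-only wells as negative control.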
Pol kappa inh: qHTS for Inhibitors of Polymerase Kappa; purified Pol kappa, fluorescent DNA synthesis assay, 10 min; Potency, µM (titrated, usually from 107 µM), for inactives: at the highest dose activity, negative = inhibition, most hits filed as inhibitors; hit rate 0.53% among 400,000; AID 588579, 2011; also: potency is read from the fitted curve at half-maximal effect; % is scaled to controls: 0 for no effect and ±100 for the full control effect
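10 nM Pol kappa preincubated 15 min at room temperature with compounds, then reaction started with substrate at 50 nM final. Fluorescence read kinetically at 0 and 10 min; buffer-only wells served as negative control.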
FEN1 inh: qHTS Assay for the Inhibitors of Human Flap endonuclease 1 (FEN1); P39748; Recombinant FEN1 flap cleavage, fluorescence, 15 min; Potency, µM (doses to about 114 µM), for the others: at the highest dose activity change, negative = inhibition, actives largely listed as inhibitors; hit rate 0.35% among 390,000; also: potency is read from the fitted curve at half-maximal effect; % is scaled to controls: 0 for no effect and ±100 for the full control effect; nearly all actives have a fitted effect of over 65% in size
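Enzyme 10 nM, 15 min RT preincubation with compound; start with substrate 50 nM final; reads at 0 and 15 min; qHTS titration, four-parameter Hill fit.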
POLB inh: qHTS Assay for Inhibitors of DNA Polymerase Beta. P06746. Pol beta primer extension/strand displacement, fluorescence kinetic. Potency, µM (doses to about 114 µM), without a hit: at the top dose activity change, negative = inhibition, actives largely listed as inhibitors. hit rate 1.3% among 340,000. AID 485314, 2010; also: potency is read from the fitted curve at half-maximal effect; % is scaled to controls: 0 for no effect and ±100 for the full control effect
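Human Pol beta at 10 nM; strand-displacement substrate 50 nM final. Compound exposure 15 min at room temperature before start, reaction 10 min at room temperature.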
Pol eta inh: qHTS for Inhibitors of Polymerase Eta; Potency, µM (doses to about 114 µM), for inactives: at the top dose activity change, negative = inhibition, most hits filed as inhibitors; hit rate 1.2% among 390,000; recombinant Pol eta, fluorescent DNA replication assay; DNA polymerase eta (Homo sapiens), Q9Y253; also: potency is read from the fitted curve at half-maximal effect; % is scaled to controls: 0 for no effect and ±100 for the full control effect
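Pol eta at 10 nM preincubated with compounds 15 min at room temperature; reaction started with fluorescent substrate (50 nM final) and read kinetically at 0 and 10 min.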
* = called active by the depositor; ? = inconclusive; nt = no result shown; [ ] = dose if it differs, or a comment. The list is not random: actives were taken first. Their share in the collection is about 2.8%. Unless noted, calls follow the shape of the dose curve; as a rule, active = well fitted curve in the direction sought with a large enough effect; inconclusive = small, poorly fitted or top-dose-only effect, or another doubt; inactive = no such curve, though single readings can be large; an effect the other way counts as inactive or inconclusive.

SMILES | PI5P4Ka inh | POLI inh | Pol kappa inh | FEN1 inh | POLB inh | Pol eta inh
OCC1O[C@@H](O[C@@H]2C(CO)OC(O)C(O)C2O)C(O)C(O)C1O (some centres undefined) | nt | nt | 5%[19.4 µM] | nt | nt | nt
O=S(=O)(O)c1cc(O)c2c(O)c(N=Nc3cc(Cl)ccc3O)c(S(=O)(=O)O)cc2c1 | -76* | 22µM* | 16µM* | ? | 32µM* | 35µM*
CC(=O)N1CCN(Cc2cc(=O)oc3cc(C)cc(C)c23)CC1 | -3 | nt | nt | nt | nt | nt
CC1CCCC(C)N1C(=O)COC(=O)c1cc([N+](=O)[O-])ccc1N1CCOCC1 (centres undefined) | -5 | 4% | 0% | 3% | nt | -8%
CC(C)C1C(C#N)=C(N)Oc2n[nH]c(-c3ccccc3)c21 (centres undefined) | -16 | 14% | -6% | 14% | -3% | -10%
Cc1cccc(OCC(=O)Nc2nonc2-c2ccc(Br)cc2)c1C | nt | 4% | -3% | 2% | ? | nt
CC12CCC(C(N)=O)(c3nc4ccccc4nc31)C2(C)C (centres undefined) | 0 | -9% | 1% | -1% | 89µM* | -5%
CCOc1cc(N2CCOCC2)c(OCC)cc1NS(=O)(=O)c1ccc(Cl)s1 | 8 | 28µM* | -15% | -4% | -80% | 0%
S=C(Nc1ccc(N2CCOCC2)cc1)Nc1ccc2nc(-c3ccco3)c(-c3ccco3)nc2c1 | -78* | 2µM* | ? | -21% | 2% | ?
O=C(O)c1nc(-c2ccccc2)c(C(=O)NC2CC2)[nH]1 | -1 | nt | nt | nt | nt | nt
COc1ccc(OC)c(NC(=O)c2nc(S(=O)(=O)Cc3ccccc3F)ncc2Cl)c1 | nt | -20% | -5% | ? | nt | nt
CCOc1ccc(Nc2nc3ccccc3c(=O)s2)cc1 | -6 | ? | 2% | -6% | -1% | -2%
COc1ccc2c(c1)n([O-])c1c([n+]2=O)CCC1 | ? | ? | -20% | 9% | -3% | 22µM*
CN(C)S(=O)(=O)c1ccc(NC(=O)Cc2ccc(S(=O)(=O)N3CCOCC3)s2)cc1 | ? | ? | ? | 10% | ? | 56µM*
CC(=O)c1cccc(NC(=O)c2sc3nc4c(cc3c2N)CCCC4)c1 | nt | -5% | 9% | 5% | ? | 79µM*
C#CCOCCOCCOCCNc1nc(N2CCN(C(=O)CCCCCCCCCCNC(=O)Cn3cc(CCCCCN)nn3)CC2)nc(N2CCN(C(=O)CCCCCCCCCCNC(=O)[C@H]([C@@H](C)CC)n3cc(CCCCCN)nn3)CC2)n1 | ? | ? | 7% | ? | nt | ?
O=C(COc1ccc(-c2ccccc2)cc1)NNC(=O)Nc1ccc(F)cc1F | -16 | 12% | -2% | 2% | 8.9µM* | ?
Cc1cccc2cc(-c3nc4ccc(C(=O)O)cc4[nH]3)c(=O)oc12 | -12 | ? | ? | -23% | ? | 22µM*
COc1cc(C2CC(=O)Nc3cc4c(cc32)OCCO4)cc(OC)c1O (centres undefined) | nt | 61% | -20% | -22% | 34% | -9%
CCOc1cc(/C=C2/C(=O)ON=C2C)cc(Br)c1O | -67* | -25% | -6% | 11% | 3% | ?
COc1ccc(/C=C\c2nc(O)c([N+](=O)[O-])c(=O)[nH]2)cc1O | -74* | 12% | -8% | -19% | 23% | -14%
CO[C@@]1(NC(=O)Cc2cccs2)C(=O)N2C(C(=O)O)=C(COC(N)=O)CSC21 (some centres undefined) | nt | nt | 32µM* | nt | nt | nt
COc1ccccc1-c1c(-c2ccc(OCC(=O)NN)cc2O)n[nH]c1C(F)(F)F | 0 | 10% | -3% | -1% | 22% | -18%
CCOC(=O)CC(=O)CSc1nc(-c2ccccc2)cc(-c2ccccc2)c1C#N | 3 | 23% | -6% | 2% | -2% | -26%
CCOC(=O)CNC(=O)N1[C@H](c2cccs2)[C@@H](C)C(=O)[C@@H](C)[C@@H]1c1cccs1 | nt | 23% | -17% | 11% | 1% | -12%
SMILES | PI5P4Ka inh | POLI inh | Pol kappa inh | FEN1 inh | POLB inh | Pol eta inh
CS(=O)(=O)c1ccc(NC(=O)CCCc2nc3ccccc3c(=O)[nH]2)cc1 | -1 | 30% | -6% | -8% | nt | -10%
CCCS(=O)(=O)N1CCCC(C(=O)NCCOC)C1 (centres undefined) | nt | -1% | -4%[60.1 µM] | 21% | 5% | 1%
COC(=O)CCCC1=CC2=CC(=O)C(C)(OC(=O)c3cccs3)C(=O)C2=CN1Cc1ccco1 (centres undefined) | ? | ? | ? | -1% | 50µM* | ?
CN1CCc2c(sc(NC(=O)c3cc4cc([N+](=O)[O-])ccc4s3)c2C(N)=O)C1 | nt | nt | nt | nt | 22µM* | nt
Cc1ccc(/C=C/C(=O)Nc2nccs2)o1 | -5 | 64% | 3% | -2% | 86% | -3%
COc1cc(Cl)c(C)cc1NC(=O)CCn1c(=O)c2cccn2c2cccnc21 | nt | 2% | 3% | 4% | 13% | 79µM*
COc1cc(/C=C/[N+](=O)[O-])ccc1OC(=O)c1cc2ccccc2oc1=O | -61* | ? | -17% | 3% | -19% | ?
CC(=O)Nc1ccc2c(c1)Cc1ccc(Cl)cc1-2 | 17 | 79µM* | -11% | ? | nt | -21%
CCC1=NN2C(=N)/C(=C\c3cccn3-c3c(C)cccc3C)C(=O)N=C2S1 | -21 | -5% | -6%[60.1 µM] | 10% | 2% | -10%
Cc1cc(C(=O)N/N=C/c2ccco2)n[nH]1 | -2 | 47% | -4% | -1% | -3% | -3%
COc1ccc(CC(=O)Nc2ccc(-c3cn4ccccc4n3)cc2)cc1 | 1 | 2% | -16% | 2% | 1% | 4%
Cc1cccc2nc(CSCc3ccco3)cn12 | -11 | ? | -28% | -4% | 40µM* | 20µM*
Cc1cccc(NC(=O)c2sc3nc(N)c(C#N)cc3c2N)c1 | -51* | 8% | -20% | -3% | -9% | -10%

Screens as filed in PubChem BioAssay.
